Experimental findings from PubChem BioAssay (Tox21) are described below.

The structures appear in SMILES notation. Where “and” joins values, the source holds several entries; their conditions need not be identical. Identical values can stand only once. Inconclusive results are not listed. Calls of active or inactive are those of the source. Unless noted, calls follow the shape of the full dose curve.

Assay [1] in a line: Nuclear factor erythroid 2-related factor 2/antioxidant responsive element (Nrf2/ARE) small molecule agonists: qHTS cell viability counter screen in human keratinocytes (AID 1919968; active = well fitted curve in the direction sought with a large enough effect in the repeat runs; an effect the other way counts as inactive or inconclusive; also: nearly all actives have a fitted effect of over 55% in size). In a few lines: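 Parallel cytotoxicity read: KeratinoSens HaCaT cells, compound treatment 23 h, viability by CellTiter-Fluor fluorescence 1 h post-reagent.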
Assay [2] can be described thus: Nuclear factor erythroid 2-related factor 2/antioxidant responsive element (Nrf2/ARE) small molecule agonists: luciferase reporter gene qHTS assay in human keratinocytes (AID 1919969). Also: nearly all actives have a fitted effect of over 35% in size. Also: potency is read from the fitted curve at half-maximal effect.
In assay [3] the target is Gonadotropin-releasing hormone receptor (Homo sapiens) (UniProt P30968). Put plainly: Human gonadotropin-releasing hormone receptor (GnRHR) small molecule agonists, calcium flux assay in GnRHR-HEK293 cells (AID 1920063). Also: nearly all actives have a fitted effect of over 35% in size. In a few lines: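 Calcium flux, agonist mode, human GnRHR stably integrated in HEK293; dye 1 h at 37 C before compound; Ex/Em=480/540 kinetic read, 3 min; 15 concentrations, triplicate.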
Gonadotropin-releasing hormone receptor (Homo sapiens), sequence (P30968 whole entry, looked up): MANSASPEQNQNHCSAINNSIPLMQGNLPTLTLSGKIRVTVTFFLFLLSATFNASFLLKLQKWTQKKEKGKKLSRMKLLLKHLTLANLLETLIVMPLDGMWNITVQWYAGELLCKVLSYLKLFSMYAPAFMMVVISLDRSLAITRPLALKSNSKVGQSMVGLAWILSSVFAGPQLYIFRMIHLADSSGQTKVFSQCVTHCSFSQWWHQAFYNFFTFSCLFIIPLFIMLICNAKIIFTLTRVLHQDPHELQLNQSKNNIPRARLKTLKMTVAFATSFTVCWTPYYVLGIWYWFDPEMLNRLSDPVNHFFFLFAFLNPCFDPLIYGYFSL

Assay [4] deals with KiSS-1 receptor (Homo sapiens) (UniProt Q969F8). Put plainly: Human kisspeptin (KISS1R) small molecule agonists, calcium flux assay in KISS1R-HEK293 cells (AID 1920064; active = well fitted curve in the direction sought with a large enough effect in the repeat runs; an effect the other way counts as inactive or inconclusive). In a few lines:
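Triplicate 15-concentration series were applied to dye-loaded human KISS1R HEK293 cells, and agonist-evoked calcium fluorescence was captured for 3 min.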

Assay [5] can be described thus: G protein-coupled receptor (GPCR) small molecule agonists, calcium flux assay: HEK293 wild type cell line counter screen (AID 1920065). In a few lines:
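Non-specific calcium responders were flagged by adding DMSO-dissolved compounds to dye-loaded cells and reading 480/540 nm fluorescence each second for 3 min; ATP served as positive control.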

A short description of assay [6]: p53 small molecule agonists, cell-based qHTS assay with human liver microsomes (AID 1963577).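 Also: p53 response element beta-lactamase reporter cells with liver microsomes plus NADPH.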 A digest of the protocol: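 Steps: plate p53RE-bla cells, incubate 5 h at 37 C; add compound in DMSO; add microsomes (0.5 mg/mL final) and NADPH (0.5 mg/mL final); incubate 16 h at 37 C; add LiveBLAzer, 2 h RT; read fluorescence.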
A short description of assay [7]: p53 small molecule agonists, cell-based qHTS assay with rat liver microsomes (AID 1963578). A digest of the protocol: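 Metabolic activation is supplied by rat liver microsomes with NADPH (each 0.5 mg/mL final). p53RE-bla cells incubate with compound 16 h at 37 C; reporter activity is measured by LiveBLAzer fluorescence.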
Assay [8] can be described thus: p53 small molecule agonists, cell-based qHTS assay with human liver microsomes: qHTS cell viability counter screen (AID 1963579). Also: nearly all actives have a fitted effect of over 45% in size. In a few lines: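 After the 460/530 nm beta-lactamase read, CellTiter-Glo was added to the same wells and luminescence measured after 30 min at room temperature, giving viability of p53RE-bla cells treated 16 h with compounds plus microsomes and NADPH.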

Assay [9] can be described thus: p53 small molecule agonists, cell-based qHTS assay with rat liver microsomes: qHTS cell viability counter screen (AID 1963580). Also: nearly all actives have a fitted effect of over 45% in size. A digest of the protocol:
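Rat liver microsome (0.5 mg/mL final) and NADPH (0.5 mg/mL final) co-incubation with compounds for 16 h at 37 C on HCT-116 p53RE-bla cells; cytotoxicity taken from intracellular ATP luminescence.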

The nature of assay [10]: p53 small molecule agonists, cell-based qHTS assay: qHTS cell viability counter screen (AID 1963581). Also: nearly all actives have a fitted effect of over 45% in size. A digest of the protocol: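 Multiplexed with the reporter read, a CellTiter-Glo step (30 min, room temperature) gauges ATP-based viability of HCT-116 p53RE-bla cells after 16 h compound incubation at 37 C.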
Assay [11] in a line: p53 small molecule agonists, cell-based qHTS assay (AID 1963582; active = well fitted activation curve with a large enough effect in the signal ratio in the repeat runs, not every such curve was filed as active; the % refers to the signal ratio). In a few lines:
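Beta-lactamase reporter cells (p53RE-bla) treated with compounds for 16 h at 37 C; FRET substrate, 2 h, room temperature; fluorescence intensity.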

Assay [12] addresses 5-hydroxytryptamine receptor 2A (Homo sapiens) (UniProt P28223). Put plainly: 5-hydroxytryptamine receptor 2A (HTR2A) small molecule antagonists, cell-based qHTS assay (AID 1963586). Also: nearly all actives have a fitted effect of over 45% in size. A digest of the protocol:
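CHO cells stably expressing human HTR2A were plated for 18 h at 37 C, then loaded with calcium dye for 1 h. Compounds were preincubated 5 min at room temperature before DOI (4 nM solution) was added. Kinetic fluorescence was read for 3 min.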

The target is the same in assay [13]. Put plainly: 5-hydroxytryptamine receptor 2A (HTR2A) small molecule agonists, cell-based qHTS assay (AID 1963587). Also: nearly all actives have a fitted effect of over 30% in size. A digest of the protocol: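 Kinetic calcium-flux fluorescence (2 min, 1 sec intervals) after compound addition in agonist mode. HTR2A-CHO cells were cultured 18 h, then dye-loaded 1 h at 37 C.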
Assay [14] addresses Muscarinic acetylcholine receptor M1 (Homo sapiens) (UniProt P11229). Put plainly: Cholinergic receptor muscarinic 1 (CHRM1) small molecule antagonists, cell-based qHTS assay (AID 1963588). Also: nearly all actives have a fitted effect of over 40% in size. Also: potency is read from the fitted curve at half-maximal effect. In a few lines:
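Compounds were tested at 15 concentrations in three independent runs. Dye-loaded CHRM1-CHO cells were exposed 5 min at room temperature before stimulation by acetylcholine added at 50nM. Intracellular calcium was read kinetically on FDSS for 3 min.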

For assay [15] the target is unchanged. Put plainly: Cholinergic receptor muscarinic 1 (CHRM1) small molecule agonists, cell-based qHTS assay (AID 1963589). Also: nearly all actives have a fitted effect of over 35% in size. In a few lines:
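qHTS, 15-point titration, 3 independent runs: compounds pin-transferred onto dye-loaded CHRM1-CHO cells (human M1), calcium fluorescence followed every second to detect agonism.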

Assay [16] deals with Beta-2 adrenergic receptor (Homo sapiens) (UniProt P07550). Put plainly: Adrenergic beta2 receptor (ADRB2) small molecule antagonists, cell-based qHTS assay (AID 1963592). Also: series mostly up to about 92 µM; nearly all actives have a fitted effect of over 50% in size. In a few lines: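 Assay format: CHO-ADRB2 cells, 18-20hr seeding at 37C/5% CO2, then compound plus 1nM isoproterenol agonist mix for 0.5hr RT. Homogeneous time-resolved fluorescence cAMP detection after 1hr, expressed as 665/615 nm ratio.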
Beta-2 adrenergic receptor (Homo sapiens), sequence (P07550 whole entry, looked up): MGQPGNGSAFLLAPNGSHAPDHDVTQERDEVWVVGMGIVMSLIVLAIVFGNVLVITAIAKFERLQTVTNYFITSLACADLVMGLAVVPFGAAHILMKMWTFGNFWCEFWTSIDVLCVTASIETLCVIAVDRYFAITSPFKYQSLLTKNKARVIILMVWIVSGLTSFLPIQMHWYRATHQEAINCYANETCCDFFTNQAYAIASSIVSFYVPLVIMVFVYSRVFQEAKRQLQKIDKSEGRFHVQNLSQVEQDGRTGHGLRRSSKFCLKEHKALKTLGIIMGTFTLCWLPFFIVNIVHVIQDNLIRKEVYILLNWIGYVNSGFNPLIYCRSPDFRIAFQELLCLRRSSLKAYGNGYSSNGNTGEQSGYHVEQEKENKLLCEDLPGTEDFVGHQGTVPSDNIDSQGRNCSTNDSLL

Assay [17] concerns the target D(2) dopamine receptor (Homo sapiens) (UniProt P14416). The experiment in a line: Dopamine D2 receptor (DRD2) small molecule agonists, cell-based qHTS assay (AID 1963594). Also: nearly all actives have a fitted effect of over 35% in size. A digest of the protocol: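 cAMP accumulation in DRD2-HEK293 cells measured by HTRF after 1 h detection; compounds added 10 min before NKH477 (200nM […]) forskolin-analogue stimulation, 30 min at room temperature, with Ro20-1724 present at 0.1 mM final.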

Assay [18] has the same target. The experiment in a line: Dopamine D2 receptor (DRD2) small molecule antagonists, cell-based qHTS assay (AID 1963595; active = well fitted inhibition curve with a large enough effect in the signal ratio in the repeat runs, with a control signal flat; the % refers to the signal ratio). In a few lines:
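Readout: HTRF cAMP, cAMP-d2 competing with cellular cAMP for anti-cAMP cryptate, read after 1 h. Cells: DRD2-HEK293. Conditions: 0.1 mM Ro20-1724, 12 nM quinpirole, 200 nM NKH477, 30 min RT.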

Assay [19] is described as follows: cAMP Responsive Elements (CRE) small molecule antagonists, cell-based qHTS assay (AID 1963591; active = well fitted inhibition curve with a large enough effect in the signal ratio in the repeat runs, not every such curve was filed as active; the % refers to the signal ratio). A digest of the protocol: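 Fluorescence intensity from cleaved LiveBLAzer B/G substrate (2 h, room temperature) quantified CRE-bla activity in HEK 293T cells exposed 3 h to compound with 0.25 uM final NKH477.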
Assay [20] can be described thus: cAMP Responsive Elements (CRE) small molecule agonists, cell-based qHTS assay (AID 1963590). A digest of the protocol:
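Quantitative HTS for CRE agonists: HEK 293T CRE-bla cells, overnight plating, 3 h compound incubation at 37 C/5% CO2, then 2 h room-temperature LiveBLAzer B/G FRET substrate loading.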

D(2) dopamine receptor (Homo sapiens), sequence (P14416 whole entry, looked up): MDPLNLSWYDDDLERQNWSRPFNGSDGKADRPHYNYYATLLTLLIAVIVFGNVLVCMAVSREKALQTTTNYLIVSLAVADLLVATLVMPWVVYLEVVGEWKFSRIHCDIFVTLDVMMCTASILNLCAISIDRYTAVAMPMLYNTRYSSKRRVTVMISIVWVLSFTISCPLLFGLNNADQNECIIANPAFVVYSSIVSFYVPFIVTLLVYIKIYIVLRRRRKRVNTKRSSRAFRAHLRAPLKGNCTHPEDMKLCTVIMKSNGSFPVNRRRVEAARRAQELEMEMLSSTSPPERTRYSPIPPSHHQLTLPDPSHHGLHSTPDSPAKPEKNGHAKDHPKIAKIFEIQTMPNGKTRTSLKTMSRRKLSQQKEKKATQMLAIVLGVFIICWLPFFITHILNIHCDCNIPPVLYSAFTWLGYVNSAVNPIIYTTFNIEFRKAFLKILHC
5-hydroxytryptamine receptor 2A (Homo sapiens), sequence (P28223 whole entry, looked up): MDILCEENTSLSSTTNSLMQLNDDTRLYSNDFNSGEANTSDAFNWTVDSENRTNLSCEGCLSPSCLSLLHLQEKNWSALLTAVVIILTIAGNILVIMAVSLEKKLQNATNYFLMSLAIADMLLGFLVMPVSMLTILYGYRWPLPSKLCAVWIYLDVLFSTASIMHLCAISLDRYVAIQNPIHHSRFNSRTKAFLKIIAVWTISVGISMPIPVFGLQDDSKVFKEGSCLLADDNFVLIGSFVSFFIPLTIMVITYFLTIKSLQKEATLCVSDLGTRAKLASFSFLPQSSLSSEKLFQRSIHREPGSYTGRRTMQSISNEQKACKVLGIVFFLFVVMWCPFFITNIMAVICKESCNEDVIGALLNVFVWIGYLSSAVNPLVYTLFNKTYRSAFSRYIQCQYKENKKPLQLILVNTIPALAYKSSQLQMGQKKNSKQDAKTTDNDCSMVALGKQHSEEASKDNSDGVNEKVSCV
KiSS-1 receptor (Homo sapiens), sequence (Q969F8 whole entry, looked up): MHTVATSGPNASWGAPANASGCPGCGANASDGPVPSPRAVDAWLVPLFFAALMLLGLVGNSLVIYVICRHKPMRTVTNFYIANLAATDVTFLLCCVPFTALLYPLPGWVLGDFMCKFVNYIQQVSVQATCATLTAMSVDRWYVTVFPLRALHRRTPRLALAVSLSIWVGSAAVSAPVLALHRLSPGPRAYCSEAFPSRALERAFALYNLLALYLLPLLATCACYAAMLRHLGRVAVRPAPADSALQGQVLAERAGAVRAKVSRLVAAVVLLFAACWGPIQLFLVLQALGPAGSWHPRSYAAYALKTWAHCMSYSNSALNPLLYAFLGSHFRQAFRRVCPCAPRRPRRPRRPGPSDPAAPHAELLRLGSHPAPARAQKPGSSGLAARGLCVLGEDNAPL
Muscarinic acetylcholine receptor M1 (Homo sapiens), sequence (P11229 whole entry, looked up): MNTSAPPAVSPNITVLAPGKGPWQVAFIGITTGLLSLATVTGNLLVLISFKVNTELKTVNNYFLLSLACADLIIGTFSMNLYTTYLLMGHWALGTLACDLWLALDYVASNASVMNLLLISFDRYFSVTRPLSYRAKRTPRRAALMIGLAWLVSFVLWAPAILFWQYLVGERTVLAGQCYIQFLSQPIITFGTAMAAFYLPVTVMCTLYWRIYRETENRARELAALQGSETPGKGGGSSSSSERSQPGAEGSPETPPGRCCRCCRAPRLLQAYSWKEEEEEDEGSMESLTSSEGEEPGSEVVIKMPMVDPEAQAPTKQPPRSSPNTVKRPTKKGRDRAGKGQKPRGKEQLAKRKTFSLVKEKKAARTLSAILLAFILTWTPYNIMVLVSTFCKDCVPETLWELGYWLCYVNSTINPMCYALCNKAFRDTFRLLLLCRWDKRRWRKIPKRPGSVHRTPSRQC

Take `CCC(C)c1ccc(O)cc1` (configuration not stated): the Potency result in assay [1], in [2], in [3], in [4], in assay [5] and in [6] was “inactive” in each case. The Potency entry in [7], in assay [8], in [9], in assay [10], in assay [11] and in assay [12] was “inactive” each time. In addition, the Potency result in assay [13], in [14], in assay [15], in [16], in assay [17] and in [18] was “inactive” in each case.
As for `CC(C)=CC1C(C(=O)OCN2C(=O)C3=C(CCCC3)C2=O)C1(C)C` (configuration not stated), the Potency result in assay [1], in [3], in [4], in assay [5], in assay [6] and in assay [7] was “inactive” throughout. In addition, the Potency entry in assay [8], in [9], in assay [10], in assay [11], in [12] and in assay [13] was “inactive” throughout. Moreover, the Potency result in assay [15], in [19], in assay [16], in assay [17] and in assay [18] was “inactive” each time. Further, the Potency is 48.6 µM (active) and 26.6 µM (active) in assay [2]; 8.18 µM (active) in [14].
With `c1ccc2c(c1)sc1ccccc12`, the Potency entry in assay [1], in assay [2], in assay [3], in assay [4], in assay [5] and in assay [6] was “inactive” throughout. For the same molecule, the Potency entry in assay [7], in [8], in assay [9], in assay [10], in assay [11] and in [12] was “inactive” throughout. Besides, the Potency entry in assay [13], in [14], in assay [15], in assay [20], in assay [16] and in assay [17] was “inactive” throughout. Also, in [18], the Potency result was “inactive”.
Take `O=[N+]([O-])c1cc(Cl)ccc1Cl`: the Potency entry in assay [1], in [2], in assay [3], in assay [4], in assay [5] and in assay [6] was “inactive” throughout. In addition, the Potency result in assay [7], in assay [8], in [9], in [10], in assay [11] and in [12] was “inactive” each time. The Potency result in [13], in [14], in [15], in assay [19], in [16] and in assay [17] was “inactive” in each case. For the same molecule, the Potency result in assay [18] was “inactive”.
On to `CC1(C)C(=O)NC(=O)NC1=O`, for which the Potency result in assay [1], in [2], in [3], in assay [4], in [5] and in assay [6] was “inactive” in each case. Moreover, the Potency result in [7], in [8], in assay [9], in assay [10], in assay [11] and in [12] was “inactive” each time. Further, the Potency result in [13], in assay [14], in assay [15], in assay [20], in assay [19] and in assay [17] was “inactive” each time. Moreover, the Potency result in assay [18] was “inactive”.
As for `Nc1ccccc1Cl`, the Potency result in [1], in [2], in assay [3], in [4], in assay [5] and in assay [6] was “inactive” throughout. The Potency entry in [7], in assay [8], in assay [9], in [10], in [11] and in assay [12] was “inactive” in each case. Moreover, the Potency entry in assay [13], in assay [14], in assay [15], in [20], in assay [19] and in assay [17] was “inactive” in each case. Moreover, in assay [18], the Potency entry was “inactive”.
With `CNC(=O)O/N=C/C(C)(C)S(C)=O` (configuration not stated), the Potency entry in assay [1], in [2], in assay [3], in assay [4], in [5] and in assay [6] was “inactive” throughout. The Potency entry in assay [7], in assay [8], in [9], in [10], in assay [11] and in [12] was “inactive” in each case. The Potency entry in assay [13], in [14], in [15], in assay [19], in assay [16] and in [17] was “inactive” each time. Besides, the Potency result in [18] was “inactive”.
